This is a sample that favours compounds with a hit; in the whole collection about 9% have one here.
IMPase inh = qHTS Assay for Identifying the Cell-Membrane Permeable IMPase Inhibitors; Inositol monophosphatase 1 (Rattus norvegicus), P97697; CHO-M1 cells, IP1 accumulation, HTRF TR-FRET ratio; inhibition (IP1 accumulation), % at 46.1 µM; 120,000 tested, under 10 active; active = well fitted curve in the direction sought with a large enough effect in the signal ratio, not every such curve was filed as active; inconclusive = small, poorly fitted or top-dose-only effect, or a change in a side signal; inactive = no such curve, though single readings can be large or run the other way; the % refers to the signal ratio;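 note: cells stimulated with carbachol in lithium chloride buffer; plate controls were DMSO basal wells for no effect and reference inhibitor wells for full effect; higher means more IMPase inhibition seen as more IP1 and lower FRET ratio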
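Measured: the HTRF emission ratio (665/620 nm) plus the 620 nm donor channel, each fitted to the Hill equation to give AC50. Cells were CHO-M1 given compounds up to 46 uM and a 30 min carbachol stimulation at 37C.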
HPGD block = qHTS Assay for Inhibitors of HPGD (15-Hydroxyprostaglandin Dehydrogenase) | 15-hydroxyprostaglandin dehydrogenase [NAD(+)] (Homo sapiens), P15428 | purified HPGD, NADH fluorescence kinetic, PGE2 substrate | Potency, µM, inactives show top-dose activity change, negative = inhibition, actives largely listed as inhibitors | actives 4.3% (n = 150,000); note: potency is the fitted concentration of half-maximal effect
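NADH formation kinetics: reaction with 30 uM PGE2 and 1 mM NAD+ (final), 20 nM enzyme, Tris-HCl pH 8 with Tween 20, after 15 min compound preincubation at room temperature. Fluorescence change, last versus first of five reads.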
ALDH1A1 block = qHTS Assay for Inhibitors of Aldehyde Dehydrogenase 1 (ALDH1A1); Potency, µM (highest dose often 75.3 µM), inactives show top-dose activity, negative = inhibition, most hits filed as inhibitors; actives 7.3% (n = 220,000); Aldehyde dehydrogenase 1A1 (Homo sapiens), P00352; Purified ALDH1A1, NADH fluorescence, propionaldehyde substrate; AID 1030, 2008;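 note: potency is the fitted concentration of half-maximal effect; plate controls were no enzyme wells and a reference inhibitor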
Target sequence (P00352 whole entry, looked up): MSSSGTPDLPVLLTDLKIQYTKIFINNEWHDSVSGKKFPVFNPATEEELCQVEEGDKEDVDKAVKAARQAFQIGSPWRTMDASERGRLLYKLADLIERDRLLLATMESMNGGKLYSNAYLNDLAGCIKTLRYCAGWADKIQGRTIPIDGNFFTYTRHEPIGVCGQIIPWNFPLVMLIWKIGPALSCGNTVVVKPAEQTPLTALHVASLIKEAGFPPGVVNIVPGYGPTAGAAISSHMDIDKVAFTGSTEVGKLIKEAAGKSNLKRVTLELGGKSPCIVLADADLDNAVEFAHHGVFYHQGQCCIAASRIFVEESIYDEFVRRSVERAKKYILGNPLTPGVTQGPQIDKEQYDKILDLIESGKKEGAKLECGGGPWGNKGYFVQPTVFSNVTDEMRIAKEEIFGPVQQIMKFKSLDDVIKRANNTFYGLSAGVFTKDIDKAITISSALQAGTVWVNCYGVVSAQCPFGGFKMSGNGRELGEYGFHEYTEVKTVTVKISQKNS
The depositor's hits bear a star; i = inactive; ? = inconclusive; · = no result shown; [ ] = remark or other dose. Unless noted, calls come from the whole dose curve; as a rule, active = well fitted inhibition curve with a large enough effect (not every such curve was filed as active); inconclusive = small, poorly fitted or top-dose-only effect, or another doubt; inactive = no such curve, though single readings can be large or run the other way. Unless noted, % is set by controls: 0 for no effect and ±100 for the full control effect.

SMILES | IMPase inh | HPGD block | ALDH1A1 block
COc1cc2oc(-c3ccccc3)cc(=O)c2cc1O | 1 | -3% | ?
CCCN(CCc1ccccc1)[C@H]1CCc2c(O)cccc2C1 | 10 | · | ·
CC(=O)Nc1ccc2nc(-c3ccc(Br)o3)[nH]c2c1 | · | -22% | 32µM*
O=C(NC(=S)Nc1ccccc1C(F)(F)F)c1ccccc1F | · | · | 4%
O=C(COc1ccccc1F)N1CCc2ccccc2C1 | · | · | -1%
CC(C)C[C@@H](CC(=O)N[C@@H](CCCN)CC(=O)N[C@@H]1CCNC[C@H]1C(=O)N[C@H](CC(=O)N[C@@H](CCC(=O)O)CC(=O)O)CC(C)C)NC(=O)[C@@H]1CNCC[C@H]1N | · | -3% | ?
CC1CCN(C(=O)/C(=C/c2ccccc2Cl)c2ccccc2)CC1 | -7 | 11µM* | ?
O=C(Cn1[nH]c(=O)c2ccccc2c1=O)NNC(=O)c1ccccc1 | · | · | 7%
NC(=S)N/N=C/c1ccccc1OCCSc1ccc(Cl)cc1 | · | 35µM* | -6%
O=S(=O)(c1ccccc1)c1nc(-c2cccc(Cl)c2)oc1N1CCOCC1 | 15 | · | ·
COc1cc(/C=N/NC(=O)CC2(C)OCCCO2)ccc1OCc1ccccc1 | · | ? | 11µM*
CCc1ccc(CN2C(=O)c3ccccc3C2C(=O)NCc2cccnc2)cc1 (stereo not drawn) | · | · | -7%
COCCSc1nnc(NC(=O)C2CC(=O)N(c3ccc(OC)cc3)C2)s1 (stereo not drawn) | · | · | 1%
Cc1ccc(C(=O)N2CCOCC2)cc1Cl | 2 | ? | 6%
Cc1ccc(S(=O)(=O)NNC(=O)c2ccccc2O)cc1 | · | ? | -3%
CN(C(=S)NC(=O)CCCOc1ccc(Cl)cc1Cl)c1ccccc1 | 2 | 11µM* | 18µM*
NC(=O)c1c(NC(=S)Nc2ccc(F)cc2)sc2c1CCCC2 | · | · | 10µM*
O=C(NCc1ccccc1)c1ccc2c(c1)C(=O)N(CC1CCCO1)C2=O (stereo not drawn) | 0 | -20% | 5µM*
COC(=O)c1ccc(NC(=S)NNC(=O)c2ccccc2)cc1 | · | · | 8.9µM*
O=C(COC(=O)C1CC2C=CC1C2)Nc1ccccc1F (stereo not drawn) | · | · | 13µM*
Fc1ccc(NCc2ccccc2-c2nnc(-c3ccccc3Cl)o2)cc1 | -3 | · | ·
O=C(O)C1CC(=O)n2c(nc3ccccc32)S1 (stereo not drawn) | -7 | -17% | 25µM*
CCOC(=O)N1CCC(N2CCCC(CO)(Cc3cccc(Cl)c3)C2)CC1 (stereo not drawn) | · | · | -3%
O=C(COc1ccccc1)Nc1ccc(CSc2ccccc2)cc1 | 6 | -9% | 7%
Cn1cccc1C(=O)OCC(=O)NC1CCS(=O)(=O)C1 (stereo not drawn) | · | · | 3%
SMILES | IMPase inh | HPGD block | ALDH1A1 block
COC(=O)c1ccc(Oc2nc3c(c(=O)n(C)c(=O)n3C)n2C(C)C)cc1 | 12 | · | ·
O=C(CCc1ccccc1)NNC(=O)Cc1ccc(Cl)cc1 | · | · | -3%
Cc1ccc(N(CCCCN2C(=O)c3ccccc3C2=O)C(=O)c2ccc(Cl)s2)cc1 | -8 | -8% | 4%
Cc1[nH]nc(Nc2ccccc2)c1[N+](=O)[O-] | 4 | -28% | -3%
O=C(COC(=O)CCN1C(=O)c2ccccc2C1=O)Nc1ccc(S(=O)(=O)N2CCCC2)cc1 | 16 | -14% | 5µM*
Cn1c(SCC(=O)N2c3ccccc3CCc3ccccc32)nnc1-c1ccc(O)cc1 | 2 | 5% | 1%
NC(=O)C1CCN(c2ccc(C(F)(F)F)cc2[N+](=O)[O-])CC1 | 4 | -10% | 8%
O=C1COc2ccc(C(=O)CSc3nnc(Cc4cccs4)n3-c3ccccc3)cc2N1 | 5 | -26% | 3.2µM*
Cc1ccc(CN(Cc2cc3cc4c(cc3[nH]c2=O)OCCO4)Cc2nnnn2Cc2ccco2)cc1 | -21 | ? | ?
COC(=O)N[C@@H](CCc1ccccc1)[C@]1(C(C)=O)CCCC1=O | · | -11% | -2%
COc1ccccc1NS(=O)(=O)c1ccc(O)c(C(=O)OCC(=O)c2ccc(Cl)cc2Cl)c1 | · | · | 1.1µM*
Cc1cc(C)c(S(=O)(=O)Nc2ccc(O)cc2)cc1C | 11 | -4% | 14µM*
OCCNCCO | · | -14% | ?
O=C1CC(NCc2ccco2)C(=O)N1CCc1ccccc1 (stereo not drawn) | -1 | -17% | -14%
CCn1c(-c2ccsc2)nc2c1c(=O)[nH]c(=O)n2Cc1ccccc1 | -2 | -24% | -9%
COC(=O)c1coc(-c2ccc(OC)cc2)c1C(=O)OC | 8 | ? | ?
Cn1nc(-c2ccccc2)c(N2CCCCC2)cc1=O | · | · | 28µM*
CCN(CC)S(=O)(=O)c1cc(-c2nn(C)c(=O)c3ccccc23)ccc1C | 0 | ? | ?
CCN(CC)S(=O)(=O)c1cccc(NC(=O)c2cc(-c3cccs3)nn2-c2ccccc2)c1 | · | -20% | -7%
CCOC(=O)c1ccc(NC(=O)CCOc2ccccc2)cc1 | 7 | -7% | -11%
Cc1ccc(NC(=O)Nc2cc(Cl)ccc2C2COC(=O)C2=N)cc1 (stereo not drawn) | · | · | 7.5µM*
O=C1c2ccccc2-c2nnc(-c3ccc(O)cc3)cc21 | · | · | 14%
c1ccc(Oc2cccc(CN3CCOCC3)c2)cc1 | ? | 25µM* | ?
Cc1cc(CNC(=O)[C@H](C)[C@@H]2C[C@@]2(C)[C@@H](NC(=O)OCc2ccccc2)c2ccccc2)nn1C | · | -16% | ?
O=C(CSc1nc2ccccc2c(=O)n1-c1ccccc1)NCc1ccc2c(c1)OCO2 | 3 | -13% | ?
SMILES | IMPase inh | HPGD block | ALDH1A1 block
NS(=O)(=O)c1ccc(NC(=O)/C=C/c2ccco2)cc1 | · | · | 24µM*
COc1ccc([N+](=O)[O-])cc1NC(=O)CN(C)S(=O)(=O)c1ccccc1 | · | · | -3%
CCc1c(C)nc(Nc2nc(C)c3ccc(OC)cc3n2)[nH]c1=O | 8 | -4% | 2.2µM*
CCN(CC(=O)Nc1ccccc1OC)CC(=O)Nc1ccccc1C(F)(F)F | · | · | 0%
c1coc(CN=C2NC(=NCc3ccco3)c3ccccc32)c1 | 1 | -25% | 25µM*
COc1ccc(NC(=O)C2CC(=O)OC2(C)C)cc1 (stereo not drawn) | -11[1.84 µM] | -1% | 12%
CC(=O)OC[C@@H]1O[C@@H](O/N=C2/C[C@@H](O)[C@@H](O)[C@@H]3[C@@H]4C(=O)N(Cc5ccc6c(c5)OCO6)C(=O)[C@H]4CC[C@@H]23)[C@H](OC(C)=O)[C@H](OC(C)=O)[C@@H]1OC(C)=O | · | · | 13%[13.5 µM]
COc1ccc(-c2c(C)nc(N)nc2-c2ccc(OCc3ccc(C)cc3)cc2O)cc1OC | · | ? | 12%
CC(C)Sc1nc(N2CCOCC2)c2c(c1C#N)CC(C)(C)N(C)C2 | -4 | -12% | ?
CCOc1ccc(NC(=O)CC2Nc3cccc4cccc(c34)NC2=O)cc1 (stereo not drawn) | -6 | · | ·
